Compound activity (PubChem)
KB-V1 cytotox: kills drug-selected multidrug resistant KB-V1 cells | KB-V1 MDR cells viability, CellTiter-Glo, 72 h | Potency, µM (top dose mostly 46.1 µM), hits mostly cytotoxic | actives 3.4% (n = 400,000) | AID 1347076; note: % is set by controls: 0 for no effect and ±100 for the full control effect; nearly all actives have a fitted effect of over 60% in size
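Cytotoxicity toward P-gp-expressing KB-V1 cells was determined as loss of CellTiter-Glo luminescence after 72 h at 37 degrees C. Compounds were tested in quantitative HTS format across a concentration range, with curves fitted to normalized data.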
KB-3-1 cytotox: KB-3-1 parental cell cytotoxicity; Potency, µM (doses to about 46.1 µM), hits mostly cytotoxic; actives 1.4% (n = 400,000); AID 1347075; KB-3-1 viability, CellTiter-Glo ATP luminescence, 72 h; note: % is set by controls: 0 for no effect and ±100 for the full control effect; nearly all actives have a fitted effect of over 60% in size
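KB-3-1 cells, DMEM (no phenol red) + 10% FBS; compound by pin transfer, 72 h, 37 °C. Readout: CellTiter-Glo luminescence after 10 min. Data normalized, curve-fitted.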
MCF10A rerep: DNA re-replication induction in MCF 10a cells | MCF 10A DNA re-replication, Hoechst nuclear intensity, 48 h | Potency, µM (highest dose often 46.1 µM), without a hit: top-dose activity, positive = re-replication, hits mostly activators | actives 2.9% (n = 350,000); note: % of control where 0% means no effect; nearly all actives have a fitted effect of over 50% in size
SW480 rereplic: DNA re-replication induction in SW480 cells; SW480 DNA re-replication, Hoechst DNA content imaging, 48 h; Potency, µM (top dose mostly 46.1 µM), inactives show at the top dose re-replication activation, usual class: activators; actives 1.8% (n = 340,000); note: % of control where 0% means no effect; nearly all actives have a fitted effect of over 55% in size
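Treated cells incubate 48 hr (37 C, 5% CO2), are stained 40 min with Hoechst, and nuclear fluorescence is enumerated; a rise in nuclei with high DNA signal marks re-replication.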
ELG1 repair inh: ELG1-dependent DNA repair inhibition. actives 2.3% (n = 330,000). HEK293T ELG1-luciferase reporter, luminescence, 16 h; DNA damage induced by 5-fluorouridine. Potency, µM (series often up to 46.1 µM), for inactives: top-dose activity change, negative = inhibition, actives largely listed as inhibitors; note: % is set by controls: 0 for no effect and ±100 for the full control effect; nearly all actives have a fitted effect of over 55% in size
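In this reporter screen, reduction of luminescence relative to DMSO vehicle indicated activity. Compounds and 5-fluorouridine were added together to 2,000 cells per well, incubated for 16 hr at 37 °C, then developed with ONE-Glo.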
* hit, by the source's call. Hits are enriched below; roughly 8.1% of the tested compounds scored in any of these assays. Calls come from the whole dose curve; as a rule, active = well fitted curve in the direction sought with a large enough effect; inconclusive = small, poorly fitted or top-dose-only effect, or another doubt; inactive = no such curve, though single readings can be large; an effect the other way counts as inactive or inconclusive. Potency is the fitted concentration of half-maximal effect.

Results for O=S1(=O)CCO[C@H]2CCCC[C@@H]2N1Cc1ccccc1 ?
KB-V1 cytotox: inactive; KB-3-1 cytotox: inactive

What do the screens show for `Cc1cccc(N(CC(=O)NCCSCc2cccc(Cl)c2)S(=O)(=O)c2ccccc2)c1C`?
KB-V1 cytotox: inactive; KB-3-1 cytotox: inactive

Results for c1ccc(-c2ccc(-c3nc(-c4ccncc4)no3)cc2)cc1 ?
KB-V1 cytotox: inconclusive; KB-3-1 cytotox: inactive; MCF10A rerep: 14.6µM*; SW480 rereplic: 14.8%; ELG1 repair inh: inconclusive

Results for COc1cc(CN2C[C@@H](CO)O[C@@H](n3cnc4c(N5CCN(C)CC5)ncnc43)C2)cc(OC)c1OC ?
KB-V1 cytotox: inactive; KB-3-1 cytotox: inactive

What do the screens show for `CCN=C1S/C(=C\c2ccc(-c3cccc(C(=O)O)c3)o2)C(=O)N1CC`?
KB-V1 cytotox: inactive; KB-3-1 cytotox: inactive; MCF10A rerep: inconclusive; SW480 rereplic: 5.8µM*; ELG1 repair inh: inconclusive

Results for CCOc1ccc(CCNC(=O)c2cc(-c3ccccc3)c(N3CCOCC3)s2)cc1 ?
KB-V1 cytotox: inactive; KB-3-1 cytotox: inactive; MCF10A rerep: -10.2%; SW480 rereplic: -0.5%

Results for Nc1nonc1C(=O)NCCNS(=O)(=O)c1ccc(Br)cc1 ?
KB-V1 cytotox: inactive; KB-3-1 cytotox: inactive; MCF10A rerep: 18.4µM*; SW480 rereplic: 4.7%; ELG1 repair inh: 14.9%

How did COc1oc(C(=O)NC2CCCCC2)c(-c2ccc(Cl)cc2)c1S(=O)(=O)c1ccccc1 do in these assays?
KB-V1 cytotox: 4.61µM*; KB-3-1 cytotox: inconclusive; MCF10A rerep: 26.8%; SW480 rereplic: inconclusive

What do the screens show for `Cc1cc(C(=O)CSc2nnc(-c3ccccc3F)o2)c(C)n1Cc1cccs1`?
KB-V1 cytotox: inconclusive; KB-3-1 cytotox: inactive; MCF10A rerep: inconclusive; SW480 rereplic: -3.7%; ELG1 repair inh: inconclusive

How did CN(C)c1ccc(C=O)c(F)c1 do in these assays?
KB-V1 cytotox: inactive; KB-3-1 cytotox: inactive

Results for COc1cccc(-n2c(CN3CCN(c4cccc(C)c4)C(C)C3)nc3ccc([N+](=O)[O-])cc3c2=O)c1 (configuration not stated) ?
KB-V1 cytotox: inactive; KB-3-1 cytotox: inactive; MCF10A rerep: 12.4%; SW480 rereplic: 2.3%; ELG1 repair inh: 11.6µM*

Results for CCN(CC)c1ccc(/C=C/c2ccncc2)cc1 ?
KB-V1 cytotox: inactive; KB-3-1 cytotox: 0.517µM*

What do the screens show for `COC(=O)c1ccc(CSc2nc3c([nH]c4ccccc43)c(=O)n2-c2ccc(Cl)cc2)o1`?
KB-V1 cytotox: inactive; KB-3-1 cytotox: inactive

How did CCn1c(=N)c(S(=O)(=O)c2ccc(C)cc2)cc2c(=O)n3ccccc3nc21 do in these assays?
ELG1 repair inh: -1.8%

Results for O=C1c2ccccc2C(=O)N1c1cccc(O)c1 ?
KB-V1 cytotox: inactive; KB-3-1 cytotox: inconclusive

What do the screens show for `Cc1cccc(OCC(=O)Nc2ccc3nc(SCc4ccccc4)sc3c2)c1`?
KB-V1 cytotox: inactive; KB-3-1 cytotox: inactive

What do the screens show for `O=C(Nc1ccc(N2CCN(C(=O)c3ccco3)CC2)cc1)c1ccc(F)cc1`?
KB-V1 cytotox: inactive; KB-3-1 cytotox: inactive; MCF10A rerep: 17.4%; SW480 rereplic: 1.6%; ELG1 repair inh: 20.6µM*

How did CCc1ccc(/C=N/NC(=O)c2cc(C3CC3)nc3ccc(Br)cc23)s1 do in these assays?
KB-V1 cytotox: 4.11µM*; KB-3-1 cytotox: 4.61µM*; MCF10A rerep: 1.58µM*; SW480 rereplic: 18.4µM*; ELG1 repair inh: 7.31µM*

What do the screens show for `CC1(C)C2([N+](=O)[O-])CN3CC1([N+](=O)[O-])CN(C2)C3C(O)C(O)C(O)CO` (configuration not stated)?
KB-V1 cytotox: inactive; KB-3-1 cytotox: inactive; MCF10A rerep: -2.3%; SW480 rereplic: 10.3µM*; ELG1 repair inh: 13.4%
